An excerpt weighted towards active compounds, which were near 8% of everything screened.
HT1080 IDH1KD tx: qHTS for induction of synthetic lethality in tumor cells producing 2HG: qHTS for the HT-1080-IDH1KD cell line; HT-1080 IDH1 knockdown viability, ATP luminescence, 48 h; Potency, µM (series often up to 46.1 µM), for the others: at the highest dose activity, negative = toxicity, most hits filed as cytotoxic; 360,000 tested, 2% active;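 also: 0% = DMSO wells and -100% = cell-free medium wells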
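IDH1KD HT-1080 cells, 750/well, RPMI + 5% FBS; compound pinned after 2 h settling; 48 h, 37 °C; CellTiter-Glo luminescence; % activity normalised to DMSO and no-cell wells; curves fitted, classed by r2 and efficacy.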
SW480 rereplic: A quantitative high throughput screen for small molecules that induce DNA re-replication in SW480 colon adenocarcinoma cells | SW480 DNA re-replication, Hoechst DNA content imaging, 48 h | Potency, µM (titrated, usually from 46.1 µM), for the others: at the highest dose re-replication activation, usual class: activators | 340,000 tested, 1.8% active; also: % of control where 0% means no effect; nearly all actives have a fitted effect of over 55% in size
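DNA re-replication was detected as more nuclei of elevated Hoechst intensity after 48 hr exposure to compound (23 nL pinned per well of 250 cells).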
KB-3-1 cytotox: qHTS assay for MDR1-selective chemotherapeutics: Primary screen using the parental adenocarcinoma cell KB-3-1; KB-3-1 viability, CellTiter-Glo ATP luminescence, 72 h; Potency, µM (series often up to 46.1 µM), most hits filed as cytotoxic; 400,000 tested, 1.4% active; AID 1347075, 2019; also: % is scaled to controls: 0 for no effect and ±100 for the full control effect; nearly all actives have a fitted effect of over 60% in size
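Cells are dispensed, compounds pinned in, plates held at 37 °C for 72 h, then CellTiter-Glo is added and luminescence read after 10 minutes. Cell line: parental KB-3-1 in phenol-red-free DMEM, 10% FBS.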
HT1080NT lethal: qHTS for induction of synthetic lethality in tumor cells producing 2HG: qHTS for the HT-1080-NT fibrosarcoma cell line; HT-1080-NT fibrosarcoma viability, CellTiter-Glo ATP luminescence, 48 h; Potency, µM (series often up to 46.1 µM), for the others: top-dose activity, negative = less viability, hits mostly cytotoxic; 360,000 tested, 1.6% active;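 also: NT is the 2HG producing partner of a matched IDH1 knockdown line; 0% = DMSO-treated cells and -100% = media-only wells without cells; nearly all actives have a fitted effect of over 55% in size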
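Fibrosarcoma NT cells, 750 per well in 5% FBS RPMI, were exposed to compound for 48 hours. Viability: CellTiter-Glo luminescence.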
KB-V1 cytotox: qHTS assay for MDR1-selective chemotherapeutics: Primary screen using the drug-selected MDR subline cells KB-V1. KB-V1 MDR cells viability, CellTiter-Glo, 72 h. Potency, µM (highest dose often 46.1 µM), actives largely listed as cytotoxic. 400,000 tested, 3.4% active. AID 1347076, 2019; also: % is scaled to controls: 0 for no effect and ±100 for the full control effect; nearly all actives have a fitted effect of over 60% in size
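Cytotoxicity via CellTiter-Glo luminescence after 72 h compound exposure at 37 degrees C. Cells: drug-selected KB-V1 line, DMEM phenol-red free plus 10% FBS. Compounds tested at multiple concentrations; normalized data fitted to concentration-effect curves.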
MCF10A rerep: A quantitative high throughput screen for small molecules that induce DNA re-replication in MCF 10a normal breast cells. 350,000 tested, 2.9% active. Potency, µM (titrated, usually from 46.1 µM), for the others: at the highest dose activity, positive = re-replication, hits mostly activators. MCF 10A DNA re-replication, Hoechst nuclear intensity, 48 h; also: % of control where 0% means no effect; nearly all actives have a fitted effect of over 50% in size
* hit, by the source's call; i = inactive; ? = inconclusive; . = not tested or not shown. Calls follow the shape of the dose curve; as a rule, active = well fitted curve in the direction sought with a large enough effect; inconclusive = small, poorly fitted or top-dose-only effect, or another doubt; inactive = no such curve, though single readings can be large; an effect the other way counts as inactive or inconclusive. Potency is read from the fitted curve at half-maximal effect.

SMILES | HT1080 IDH1KD tx | SW480 rereplic | KB-3-1 cytotox | HT1080NT lethal | KB-V1 cytotox | MCF10A rerep
CCN(CC)S(=O)(=O)c1cc(NC(=O)C(C)N2CCN(Cc3ccc4c(c3)OCO4)CC2)ccc1C (stereo not given) | -11% | 15µM* | 13µM* | -4% | 2.9µM* | ?
COc1cc(CCNC(=O)c2ccc3c(c2)c(C)c(C)n3Cc2cccc(C)c2)cc(OC)c1OC | . | . | i | . | i | .
O=C(Nc1nnc(C2CC2)s1)C1Cc2ccccc2CN1S(=O)(=O)c1ccccc1F (stereo not given) | 13µM* | ? | i | ? | ? | 8%
Cc1ccc2c(Br)cc(Br)c(O)c2n1 | . | -2% | . | . | . | 19µM*
CCN(CC(=O)Nc1ccccc1C(F)(F)F)C(=O)c1oc2c(Cl)cccc2c1C | -9% | 5% | i | -6% | 18µM* | 30%
COc1ccccc1Cn1c(C)c(C(=O)NCc2ccc(C#N)cc2)sc1=O | -28% | . | i | -27% | 16µM* | .
Cc1ccc(N(CC(=O)NCCc2ccc(F)cc2)S(=O)(=O)c2ccc(Cl)c([N+](=O)[O-])c2)c(C)c1 | 21µM* | ? | ? | ? | i | ?
CN(Cc1cn(C)nc1-c1ccc(Oc2ccccc2)cc1)Cc1cnc2ccccn12 | -20% | -3% | i | 29µM* | i | 23µM*
O=C(O)CSCC(=O)NCc1c(Cl)cccc1Oc1ccccc1 | 1% | 1% | ? | 18% | i | 0%
Cc1ccc(NC(=O)/C=C/c2ccc([N+](=O)[O-])s2)c(C)c1 | 2.3µM* | 4.6µM* | ? | 2.6µM* | i | 1.6µM*
O=C1CCCC2=C1C(c1ccc(OS(=O)(=O)c3ccc(Cl)cc3)cc1)C1=C(CCCC1=O)O2 | 12% | 11% | ? | 6% | 4.6µM* | ?
CCN(CC)c1ccc(S(=O)(=O)Nc2cc(Cl)ccc2Cl)cc1NC(=S)NC(=O)C1CCCC1 | ? | 7% | i | ? | i | 12µM*
CC1CN(CCS(=O)(=O)c2cc(Cl)ccc2Cl)CC(C)O1 (stereo not given) | ? | ? | ? | ? | ? | 2.9µM*
Cc1cc(OC(C)C)nc(NCc2ccccc2)n1 | ? | ? | 12µM* | ? | i | ?
CCc1ccc(C(CNC(=O)c2ccc3c(=O)n(-c4ccccc4F)c(=S)[nH]c3c2)N(C)C)cc1 (stereo not given) | 33µM* | ? | i | ? | i | ?
O=C(Cn1c(=O)n(Cc2ccco2)c(=O)c2ccccc21)Nc1ccc(Cl)cc1Cl | . | . | i | . | i | .
NC(=O)CSc1nc(N)c2c3c(sc2n1)CCCCC3 | 8% | -6% | i | 12% | ? | 16%
Cc1ccc(/C=C/C(=O)N2CC(C)CC(C)C2)o1 (stereo not given) | ? | 16µM* | i | ? | i | 23µM*
Fc1cccc(-c2nnn3c2nc(Cl)c2ccccc23)c1 | ? | 5.8µM* | i | -11% | i | 2.6µM*
CCN(CC(=O)NCc1ccc(F)cc1)C(=O)COc1ccc2ccccc2c1 | 2% | 9% | i | -4% | 15µM* | 0%
Cc1ccc(OCC(=O)NNc2c3ccccc3nc3ccccc23)cc1 | -26% | . | i | -23% | 18µM* | ?
COc1ccc(OC)c(Cc2nnc(CCC(=O)NCc3nc4ccccc4s3)o2)c1 | 3% | -6% | i | -2% | i | -8%
CC(C)(C)C(=O)NC(=S)NNC(=O)c1ccc(-c2ccccc2)cc1 | 7.3µM* | ? | ? | 8.2µM* | 9.2µM* | ?
CCOC(=O)CN1C(=O)N[C@H](c2ccc(Br)cc2)C(C(C)=O)=C1C | 2% | ? | i | 11% | i | 6.5µM*
Cc1ccc(NC(=O)CN(Cc2ccccc2)S(=O)(=O)c2ccc3nc(C)sc3c2)c(C)c1 | . | . | i | . | i | .

Assay outcomes from PubChem BioAssay.
